An excerpt weighted towards active compounds, which were near 2.1% of everything screened.
TDP43 rescue – rescues yeast growth from TDP-43 toxicity. TDP-43 expressing yeast growth rescue, BacTiter-Glo, 24 h. AID 652104. actives 1.8% (n = 410,000). Potency, µM (series often up to 46.1 µM), for the others: at the top dose growth rescue (activation), most hits filed as activators; further: % of control where 0% means no effect; nearly all actives have a fitted effect of over 50% in size
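Luminescence from BacTiter-Glo reports growth of TDP-43-expressing yeast after 24 hr at 30 deg C with compound. Cells were raffinose-pregrown to mid-log, then seeded in galactose medium at OD600=0.02.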
aSyn rescue – rescues yeast growth from alpha-synuclein toxicity. AID 652106. Yeast expressing alpha-synuclein, growth rescue, BacTiter-Glo, 24 h. Potency, µM (doses to about 46.1 µM), for inactives: top-dose growth rescue (activation), most hits filed as activators. actives 0.14% (n = 370,000); further: % of control where 0% means no effect; nearly all actives have a fitted effect of over 65% in size
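Galactose-induced alpha-syn yeast (OD600=0.02, raffinose-pregrown) + pinned cpd, 24 hr, 30 deg C; growth by BacTiter-Glo luminescence. Growth restoration scores as activation.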
Abeta rescue – A-beta toxicity reversal in yeast; yeast expressing A-beta42, growth rescue, OD600, 48 h; response scale: 0% DMSO, 100% iron-clioquinol control; Potency, µM (doses to about 46.1 µM), usual class: activators; actives 0.063% (n = 410,000); AID 1347071; further: nearly all actives have a fitted effect of over 55% in size
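Yeast growth medium received pinned compounds, then yeast cells expressing toxic A-beta were added; plates incubated at 30 C for 48 hr. Growth read as absorbance at 600 nm, normalized to DMSO and equimolar FeCl3 plus clioquinol controls.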
FUS suppressor – FUS proteinopathy suppression in yeast. Potency, µM (series often up to 76.6 µM), hits mostly activators. AID 1347120. S. cerevisiae FUS-expressing, growth rescue, OD600, 24 h. actives 0.24% (n = 390,000);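 further: plate controls were DMSO vehicle for no effect and reference control for full effect; nearly all actives have a fitted effect of over 55% in size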
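Compound concentration series was pinned onto galactose-induced FUS-expressing yeast seeded at OD 0.005. Plates sat 24hr at 30C; absorbance at 600 nm gave growth. DMSO served as background control.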
* marks the source's active call; other numbers are inactive results; i = inactive; ? = inconclusive; / = no result shown; [ ] = remark or other dose. The call rests on the fitted dose curve; in most records, active means well fitted curve in the direction sought with a large enough effect; inconclusive means small, poorly fitted or top-dose-only effect, or another doubt; inactive means no such curve, though single readings can be large; an effect the other way counts as inactive or inconclusive. Potency means the concentration at half of the fitted maximal effect.

SMILES | TDP43 rescue | aSyn rescue | Abeta rescue | FUS suppressor
Cc1ccccc1C(=O)Oc1ccc(Cl)cc1C(=S)N1CCOCC1 | 13µM* | -9% | i | i
Cc1c(C(=S)Nc2ccccc2)cnn1-c1ccc([N+](=O)[O-])cc1 | 13µM* | 16% | i | /
COc1cccc(CN2C(=O)C(C)Oc3ccccc32)c1 (stereo not given) | 2% | 19% | i | i
COc1ccc([C@H]2CC(=O)C=C(c3ccc(C)cc3)C2)cc1OC | 13µM* | 4% | i | i
C#CCOCCOCCOCCNc1nc(N2CCN(C(=O)CCCCCCCCCCNC(=O)[C@H](CCCCN)n3cc(C[C@@H](C)CC)nn3)CC2)nc(N2CCN(C(=O)CCCCCCCCCCNC(=O)[C@@H]([C@H](C)O)n3cc(C)nn3)CC2)n1 | 32% | -60% | i | ?
O=C(O)c1ccc(S(=O)(=O)NCc2ccc3c(c2)OCO3)cc1 | -4% | -3% | i | i
O=C(Nc1nc(-c2cccs2)cs1)c1ccc(Cl)s1 | 3.5µM* | -34% | i | i
O=C(CCCC(=O)OCC(Cl)=C(Cl)Cl)Nc1ccc(F)cc1 | 16µM* | 10% | i | i
O=C(NC(=S)Nc1ccc(Br)cc1)C1CCC1 | ? | -10% | 5.6µM* | i
O=C(Nc1nnc(COc2ccc(Cl)cc2)s1)c1cccs1 | -7% | -23% | i | i
Cc1ccc(-c2nc3cccnc3s2)cc1NS(=O)(=O)c1cccs1 | 11µM* | -13% | i | i
c1ccc(-c2onc3cc4c(cc23)OCCO4)cc1 | 35µM* | -1% | i | i
Cc1nn(-c2ccccc2)c(N2CCCC2)c1/C=N/NC(=O)c1ccccc1O | 5% | -7% | i | i
O=C(CCCn1c(=O)c2cccn2c2ccccc21)NCc1ccccc1Br | ? | / | i | i
CC1Oc2ccccc2N(Cc2ccccc2Cl)C1=O (stereo not given) | 19% | 9% | i | i
COc1cc(Cl)c(C)cc1NC(=O)c1nn(-c2ccc(C)cc2)c(=O)n(C)c1=O | 9% | / | i | i
Cc1ccc(Nc2nc(-c3sc(C)nc3C)cs2)cc1 | 20µM* | -3% | i | i
CCOc1ccccc1NS(=O)(=O)c1ccc(Br)s1 | -18% | 14µM* | i | i
COc1ccccc1CNc1nc2cc(-c3ccc(OC)c(OC)c3)sc2c(=O)n1C | ? | 13% | i | ?
Cc1ccc(Cl)cc1Nc1nc(-c2sc(NC(=O)c3ccco3)nc2C)cs1 | -1% | -3% | i | ?
CC(C)(N[C@@H](Cc1c[nH]c2ccccc12)C(=O)NCC(c1ccccc1)c1ccccc1)C(=O)NC1CCCCC1 | / | / | / | 14µM*
Cc1cc(C)c(C#N)c(Sc2nc(C)c([N+](=O)[O-])c(C)c2C#N)n1 | 20µM* | -14% | i | i
C/C(N)=C(/C#N)C(=O)CSc1nc2ccccc2c(=O)n1Cc1ccc(C)cc1 | 3%[9.22 µM] | 0% | i | i
CC1C(=O)N(Cc2cn(Cc3ccco3)nn2)CCS(=O)(=O)N1Cc1ccc(-c2ccc(Cl)c(Cl)c2)cc1 (stereo not given) | 35µM* | ? | i | ?
COc1ccc(Nc2nc(-c3cccs3)cs2)c(OC)c1 | 13µM* | / | i | i
SMILES | TDP43 rescue | aSyn rescue | Abeta rescue | FUS suppressor
O=C1c2ccccc2S(=O)(=O)c2cc(C(=O)N3CCN(c4ccc(Cl)cn4)CC3)ccc21 | 20µM* | 6% | i | i
O=C(N1CCOCC1)N1CC[C@H]2[C@H](CCCN2Cc2cc(F)cc(F)c2)C1 | / | / | / | i
CCC(Sc1nncn2c1cc1occc12)C(=O)Nc1ccc(C)c(Cl)c1 (stereo not given) | 16% | / | i | i
COc1ccc(-n2c(C)cc(C3=NNC(=NC4CC4)SC3)c2C)cc1 | 25% | -8% | i | 16µM*
CCC(C)Cn1c(/C=C/c2ccccc2)nc2ccccc21 (stereo not given) | 14µM* | / | i | i
c1csc(Cn2c(-c3cccs3)nc3ccccc32)c1 | 13µM* | -16% | i | i
CC(=O)N1c2ccc(S(=O)(=O)Nc3ccc(Cl)cc3C)cc2CC1C (stereo not given) | 20% | / | ? | i
COc1cc(F)c(C2=CC(=O)C[C@H](c3ccc(Cl)cc3)C2)cc1F | ? | 0% | i | i
Cc1ccc(S(=O)(=O)C(CNS(=O)(=O)c2ccc(F)c(C(F)(F)F)c2)c2ccco2)cc1 (stereo not given) | 4µM* | / | i | i
COc1ccccc1N1CCN(C(=O)c2cc3ccc4ccc(C)[nH]c4c3n2)CC1 | ? | 0% | i | i
CCOc1ccccc1C(=O)Nc1ccc2nc(N3CCN(c4ncccn4)CC3)cc(C)c2c1 | 18µM* | -15% | i | i
CC1CCCN(CC(=O)N2c3ccccc3Sc3ccccc32)C1 (stereo not given) | 1% | 11% | 22µM* | i
Cc1nc(NC(=S)Nc2ccccc2)sc1C | ? | -1% | 11µM* | i
CCOC(=O)C1=NOC(C(=O)Nc2nccs2)(C(=O)C2CC2)C1 (stereo not given) | / | / | / | i
Cc1ccc(N2C(=O)c3ccc(N)cc3C2=O)cc1C | 11µM* | 2% | i | i
CCn1c(-c2csc3ccccc23)n[nH]c1=S | 22µM* | 2% | i | /
CCc1nc2c(OCC(=O)c3ccc(Cl)cc3Cl)cccn2c1N(C)C(=O)c1ccncc1 | 9% | -5% | i | i
C=CCC[C@@H](Cc1ccc(F)cc1)C(=O)OC[C@@H]1CCCN1C(=O)[C@@H](CC=C)CC(=O)N(CCO)Cc1ccccc1 | -5% | -1% | i | 20µM*
CCC(C)c1ccc(O)c(NC(=O)c2cccnc2)c1 (stereo not given) | 2% | -12% | i | i

Source: PubChem
